Screens: PubChem, National Center for Advancing Translational Sciences (NCATS)
In the library only some 19% were active in any assay of this set; here they are far more common.
DT40 TDP1 CPT = DT40-hTDP1 cell growth loss with CPT. chicken DT40 Tdp1-/-;hTDP1 cells + 20 nM CPT, ATP luminescence, 48 h. Potency, µM (top dose mostly 46.2 µM), inactives show at the top dose activity change, negative = growth inhibition, actives largely listed as inhibitors. actives 12% (n = 420,000). AID 686979; note: nearly all actives have a fitted effect of over 55% in size
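Cell growth measured by CellTiter-Glo luminescence after a minimum 48 h, 37 C compound exposure with 20 nM CPT in Tdp1-knockout DT40 cells stably expressing hTDP1, seeded 400/well; qHTS titration format.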
HT1080-NT tox = kills 2HG-producing HT-1080-NT fibrosarcoma cells. HT-1080-NT fibrosarcoma viability, CellTiter-Glo ATP luminescence, 48 h. Potency, µM (titrated, usually from 46.1 µM), for the others: top-dose activity, negative = less viability, most hits filed as cytotoxic. actives 1.6% (n = 360,000). AID 686970;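 note: NT is the 2HG producing partner of a matched IDH1 knockdown line; 0% = DMSO-treated cells and -100% = media-only wells without cells; nearly all actives have a fitted effect of over 55% in size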
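750 cells/well, RPMI + 5% FBS; 2 h settle, compound pin-transfer, 48 h at 37 degrees C. CellTiter-Glo 10 min RT, luminescence. Normalized to DMSO and media-only wells.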
KB-V1 cytotox = KB-V1 MDR subline cytotoxicity; KB-V1 MDR cells viability, CellTiter-Glo, 72 h; Potency, µM (doses to about 46.1 µM), hits mostly cytotoxic; actives 3.4% (n = 400,000); note: nearly all actives have a fitted effect of over 60% in size
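Drug-selected KB-V1 cells, grown in DMEM lacking phenol red with 10% FBS, receive compound titrations; after three days at 37 degrees C, surviving cell ATP is quantified by CellTiter-Glo luminescence and responses normalized and curve-fitted.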
HT1080 IDH1KD tx = toxicity to HT-1080 IDH1 knockdown cells (counter line); HT-1080 IDH1 knockdown viability, ATP luminescence, 48 h; Potency, µM (doses to about 46.1 µM), for inactives: at the top dose activity, negative = toxicity, most hits filed as cytotoxic; actives 2% (n = 360,000); AID 686971;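 note: 0% = DMSO wells and -100% = cell-free medium wells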
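In this qHTS, HT-1080 cells depleted of IDH1 are exposed for 48 h at 37 °C to compound titrations. Toxicity is scored from CellTiter-Glo luminescence, with DMSO as full viability and medium alone as none.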
TDP1 cell noCPT = qHTS for Inhibitors of human tyrosyl-DNA phosphodiesterase 1 (TDP1): qHTS in cells in absence of CPT; DT40 Tdp1-/- hTDP1 cells, no CPT, ATP luminescence, 48 h; Potency, µM (titrated, usually from 46.2 µM), inactives show at the highest dose activity change, negative = growth inhibition, hits mostly inhibitors; actives 15% (n = 420,000); AID 686978, 2013; note: nearly all actives have a fitted effect of over 55% in size
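Growth of hTDP1-complemented DT40 Tdp1-knockout cells is measured by ATP luminescence after at least 48 hr compound exposure at 37 °C, with DMSO substituting for the 20 nM CPT used in the parallel screen.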
KB-3-1 tox = kills parental KB-3-1 adenocarcinoma cells; KB-3-1 viability, CellTiter-Glo ATP luminescence, 72 h; Potency, µM (series often up to 46.1 µM), usual class: cytotoxic; actives 1.4% (n = 400,000); AID 1347075; note: nearly all actives have a fitted effect of over 60% in size
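Cytotoxicity in the drug-sensitive parental line KB-3-1 was scored as loss of CellTiter-Glo luminescence following 72 h incubation with compound. Values come from curve fitting of normalized concentration-response data.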
Numbers without * were called inactive; i = inactive; u = inconclusive; x = not tested or not shown; [ ] = remark or other dose. Calls come from the whole dose curve; as a rule, active = well fitted curve in the direction sought with a large enough effect; inconclusive = small, poorly fitted or top-dose-only effect, or another doubt; inactive = no such curve, though single readings can be large; an effect the other way counts as inactive or inconclusive. Unless noted, % is set by controls: 0 for no effect and ±100 for the full control effect; potency is the fitted concentration of half-maximal effect.

SMILES	DT40 TDP1 CPT	HT1080-NT tox	KB-V1 cytotox	HT1080 IDH1KD tx	TDP1 cell noCPT	KB-3-1 tox
COC(=O)C1=C(C)N(Cc2ccccc2)C(=S)N[C@H]1c1cccc(F)c1	u	-7%	i	1%	-16%	i
O=C(Nc1nc2c(F)cccc2s1)c1ccc2c(c1)OCCO2	u	x	i	x	u	i
CCN(CC)C(=O)C1CCN(S(=O)(=O)c2ccc3c(c2)CCCN3C(C)=O)CC1	23µM*	x	i	x	u	i
C=CCCC(=O)Nc1nc(C)c(-c2csc(Nc3ccc(Cl)cc3Cl)n2)s1	u	16µM*	u	u	15µM*	u
Cc1ccc(S(=O)(=O)N2CCN(C(=O)n3ccnc3)CC2)cc1	0.65µM*	-4%[9.24 µM]	i	2%	12µM*	i
CCOC(=O)C1=C(C)N=C2SCCC(=O)N2[C@@H]1/C=C/c1ccccc1	-12%	-1%	i	-5%	-9%	i
CN(C)CCCNc1nc2cc(-c3cncnc3)sc2c(=O)n1C	-29%	8%	i	23%	-27%	i
COc1ccc(N(C)C(=O)c2cc3c(s2)-c2ccc(Cl)cc2S(=O)(=O)C3)c(OC)c1	18µM*	5%	i	-11%	u	u
Cc1ccc(O)c(C(=O)/C=C/c2ccc3c(c2)OCCO3)c1	16µM*	-19%	i	-13%	16µM*	i
CCc1ccc(NC(=O)Cn2c(=O)n(-c3cccc(OC)c3)c(=O)c3c(C)c(C(=O)N(C)C)sc32)cc1	1%	x	x	x	-7%	x
N#Cc1ccsc1NC(=O)CN1CCCCCC1	-27%	12%	i	18%	u	i
COc1ccc(S(=O)(=O)Nc2ccc3c(c2)CC(=O)N([C@@H](C)CO)C[C@@H](C)[C@@H](CN(C)Cc2ccccc2)O3)cc1	18µM*	-12%	i	-9%	16µM*	i
CCCn1nc(C(=O)NCC2COc3ccccc3O2)c2ccccc2c1=O (stereo unspecified)	u	-9%	7.3µM*	3%	u	i
CCOC(=O)N1CCN(C(=O)c2ccc(-n3c(C)ccc3C)cc2)CC1	u	-9%	i	-12%	15µM*	i
COc1ccccc1CNC(=O)c1cc(-c2ccc(F)cc2OC)n[nH]1	-22%	-5%	i	-2%	u	i
CCOc1ccc(CCNC(=O)c2cc(C)nc3ccccc23)cc1OCC	-29%	-3%	i	1%	1%	i
CCOc1ccc(NC(=O)COc2ccccc2C(=O)NCc2ccccc2)cc1	-30%	-13%	i	-19%	u	i
COc1cc2nc(NCCc3ccc(Cl)cc3)n3nc(-c4ccccc4)nc3c2cc1OC	-25%	x	i	x	u	i
Nc1c(S(=O)(=O)c2ccccc2)c2nc3ccccc3nc2n1CCN1CCOCC1	-22%	-5%	i	7%	u	i
COc1cc(Cn2c3ccc(NC(=S)NCc4ccc(C)cc4)cc3c(=O)n2C)ccc1F	u	-18%	i	-23%	21µM*	u
CCOC(=O)C1=C(CS(=O)(=O)c2ccc(F)c(C)c2)NC(=O)NC1c1ccc(O)c(O)c1 (stereo unspecified)	15%	-9%	i	-3%	-11%	i
CCOc1ccc(CCNc2ncnc3onc(-c4ccc(F)cc4)c23)cc1OCC	u	x	2.6µM*	x	23µM*	i
O=[N+]([O-])c1cc(-c2ncccn2)c([N+](=O)[O-])s1	2.3µM*	16µM*	u	21µM*	2.9µM*	16µM*
CCCC(=O)OC/C(O)=C(\C#N)c1nc2ccccc2[nH]1	-14%	-7%	i	0%	u	i
CN(C(=O)c1ccc(-c2nn(C)c(=O)c3ccccc23)cc1)C1CCCCC1	13µM*	-21%	4.1µM*	1%	16µM*	18µM*
SMILES	DT40 TDP1 CPT	HT1080-NT tox	KB-V1 cytotox	HT1080 IDH1KD tx	TDP1 cell noCPT	KB-3-1 tox
COc1ccc(C(=O)OCC(=O)N2c3ccccc3CC2C)cc1S(=O)(=O)N1CCOCC1 (stereo unspecified)	6%	7%	i	12%	-5%	i
CC(C)(C)c1cc(NC(=O)CCSc2nnc3ccccn23)cc(C(C)(C)C)c1	-15%	-19%	3.7µM*	u	-11%	i
COc1ccc2c(c1)/C(=C/c1cc(OC)c(OC)c(OC)c1)C(=O)N2	0.52µM*	5.8µM*	u	5.8µM*	0.73µM*	2.3µM*
COc1ccc(N(CC(=O)NCCc2ccc(OC)c(OC)c2)S(=O)(=O)c2c(C)noc2C)cc1	3%	4%	i	4%	0%	i
COc1cccc(CN2C(=O)C3(SCC(=O)N3c3ccc(C)c(Cl)c3)c3ccccc32)c1 (stereo unspecified)	x	x	13µM*	x	x	13µM*
CCCCCCCN(CCCCCCC)c1ccc(/C=C/c2ccnc3ccccc23)cc1	-22%	x	u	x	-15%	i
Nc1cc(S(=O)(=O)c2ccc(N3CCCCC3)c(N)c2)ccc1N1CCCCC1	9.2µM*	-2%	u	u	12µM*	u
COc1cc(C(=O)OCC(=O)N2CCN(C(C)=O)CC2)ccc1OCC(C)C	8%	0%	i	-3%	-6%	i
Cc1onc(-c2ccccc2)c1C(=O)N1CCN(c2ccc([N+](=O)[O-])cc2)CC1	u	5%	u	0%	21µM*	i
COC(=O)c1ccc(N2CCN(c3ccccc3)CC2)c(NC(=O)C2CC2)c1	21µM*	-1%	u	-5%	16µM*	i
COC(=O)CC1C(=O)NCCN1C(=O)c1ccc([N+](=O)[O-])cc1 (stereo unspecified)	24%	3%	i	0%	14%	i
O=C(NC1CC1)c1ccc(CSCc2ccc(Cl)cc2)o1	u	-20%	u	-21%	21µM*	i
